PfHsp90 yeast 2 – growth inhibition of PfHsp90-expressing yeast, primary screen, antimalarial PfHsp90 inhibitor project, S. cerevisiae, BacTiter-Glo luminescence, single point, set 2; BacTiter-Glo ATP, 48 h; yeast lacking PDR1 and PDR3 efflux regulators; inhibition, % at 9.4 µM; hit rate 0.32% among 310,000;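 active means every replicate shows inhibition above about 80%, whatever the replicate mean, limit read from the data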;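 further: 0% = DMSO neutral controls and 100% = 20 µM radicicol positive controls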
tim10-1 inh – growth inhibitors of tim10-1 mutant yeast, primary screen, luminescence, uHTS; hit rate 2.2% among 330,000; inhibition, % at 20 µM; S. cerevisiae tim10-1 ts strain growth, BacTiter-Glo, 24 h;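 active means inhibition of at least 40%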;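 further: mutant grown at 25 °C; 0% = DMSO wells with yeast and 100% = wells holding no yeast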
TIM10 inh – growth inhibitors of isogenic TIM10 control yeast, primary screen, counter-screen for tim10-1 yeast inhibitor project, luminescence, uHTS | S. cerevisiae TIM10 strain growth, BacTiter-Glo luminescence, 24 h | AID 463195, 2010 | inhibition, % at 10 µM | hit rate 1.4% among 330,000;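 active means inhibition of 40% or more at the single tested concentration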;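 further: wild-type TIM10 isogenic control strain grown at permissive 25 °C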
tim23-1 inh – growth inhibitors of tim23-1 mutant yeast, primary screen, luminescence, uHTS | S. cerevisiae tim23-1 growth, BacTiter-Glo luminescence, 24 h | inhibition, % at 20 µM | hit rate 1.3% among 330,000;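 active means growth inhibition of the mutant yeast at or above 50%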;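 further: temperature-sensitive mutant grown at 25 °C; plate controls were DMSO-treated mutant yeast for no effect and medium wells lacking yeast for full effect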
B2AR ag – beta2AR agonists driving receptor internalization, primary screen, cell-based, FAP fluorogen, flow cytometry | Am2.2-beta2AR cells | response, % (test concentration not listed) | hit rate 0.43% among 340,000 | AID 504454, 2011;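 active means response above a set limit, near 3 SD of response in nonfluorescent compounds, cut at about 42% in these data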
Target sequence (P07550 whole entry, looked up): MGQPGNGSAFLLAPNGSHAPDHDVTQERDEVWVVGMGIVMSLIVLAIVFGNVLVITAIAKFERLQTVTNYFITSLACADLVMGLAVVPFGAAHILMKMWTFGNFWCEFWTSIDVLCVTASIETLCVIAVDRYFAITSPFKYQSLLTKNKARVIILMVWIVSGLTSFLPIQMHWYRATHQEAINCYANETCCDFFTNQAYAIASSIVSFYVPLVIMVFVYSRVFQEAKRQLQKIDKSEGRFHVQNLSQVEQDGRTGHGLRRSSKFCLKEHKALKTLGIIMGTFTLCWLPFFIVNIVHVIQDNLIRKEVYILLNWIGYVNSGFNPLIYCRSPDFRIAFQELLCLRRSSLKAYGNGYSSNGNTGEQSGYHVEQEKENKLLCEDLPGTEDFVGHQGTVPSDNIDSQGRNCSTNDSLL
tim10-1 conf – growth inhibitors of tim10-1 mutant yeast, confirmation, single concentration, luminescence, S. cerevisiae; hit rate 56% among 7,400; inhibition, % at 20 µM; shares compounds with tim10-1 inh; S. cerevisiae tim10-1 ts strain growth, BacTiter-Glo, 24 h; AID 463213, 2010;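 active means inhibition of yeast growth at or above a set limit in either of two repeat tests at 20 µM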;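 further: tim10-1 mutant grown at permissive 25 °C to find synthetic lethal compounds; 0% = DMSO yeast wells and 100% = medium wells without yeast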
* marks the source's active call; other numbers are inactive results; x = no result shown. Shown are actives, neighbours in structure and some others; about 3.8% of the full set was active somewhere.

SMILES	PfHsp90 yeast 2	tim10-1 inh	TIM10 inh	tim23-1 inh	B2AR ag	tim10-1 conf
Cc1cc(-c2ccc(C)c(S(=O)(=O)NCc3cccc(Br)c3)c2)on1	-36	41*	-5	31	-13	-2
CCOC(=O)N1CCC(NC(=O)c2cc3cc4cc(OC)ccc4nc3o2)CC1	-8	16	29	28	9	x
COc1cc(NC(=O)CSc2nnc(-c3ccncc3)o2)cc(OC)c1OC	-1	-19	2	4	5	x
COc1ccccc1NC1CCCCC1NS(=O)(=O)c1ccccc1 (stereo not given)	-22	43*	15	31	-2	6
Cc1ccc(-c2nc(Nc3ccc(N4CCOCC4)cc3)c3ccccc3n2)cc1	-2	31	22	47	6	x
O=C(Cc1ccccc1F)Nc1ccc(S(=O)(=O)N2CCCC2)cc1	-3	31	15	14	-2	x
N#CCC(=O)c1ccccc1Oc1ccc(Cl)cc1	-12	50*	22	47	-1	29*
Cc1ccc2c(c1)C(=O)C(=O)N2c1ccc(C(F)(F)F)cc1	-20	8	2	26	2	x
CCC(=O)Nc1nc2ccc3nc(C)sc3c2s1	14	48*	23	21	-17	23
O=S(=O)(CS(=O)(=O)c1ccccc1)c1ccccc1	-26	x	x	x	-4	x
O=S(=O)(Nc1cc(Sc2ncn[nH]2)c(O)c2ccccc12)c1ccccc1	0	50*	30	48	32	27
Cc1ccc(-n2nnnc2CNC(=O)c2ccc([N+](=O)[O-])o2)cc1C	-14	43*	32	27	-1	31*
O=C(CSc1n[nH]c(-c2ccco2)n1)N1c2ccccc2Sc2ccccc21	x	46*	6	28	0	24
Oc1ccc(Br)cc1/C=N/n1cnc2ccccc21	18	42*	34	33	10	24
C=C[C@@](C)(O)CC[C@@H]1[C@@]2(C)CCCC(C)(C)[C@@H]2CC[C@@]1(C)O	-21	42*	17	32	-2	13
CC1CCCN(S(=O)(=O)c2ccc(NC(=O)C3CC(=O)N(c4ccccc4)C3)cc2)C1 (stereo not given)	5	18	-1	19	-1	x
Cc1ccnc(NC(=O)C23CC4CC(CC(C4)C2)C3)c1	-14	49*	22	38	-6	34*
CCOC(=O)[C@H]1[C@H]2COc3ccc(Br)cc3[C@H]2N2C(=O)CN(Cc3ccc(Cl)cc3)C(=O)[C@@]12C	-17	x	x	x	14	x
O=[N+]([O-])c1ccccc1-c1cc(-c2cc(Cl)ccc2O)n[nH]1	58	x	x	x	2	x
O=c1[nH]c2cc(F)ccc2c2ccc(F)cc12	-21	x	x	x	-5	x
CC1(C)C(=O)Nc2ccccc2N1C(=O)COC(=O)CNS(=O)(=O)c1ccc(Br)cc1Cl	x	x	x	x	-6	x
COc1ccc2nc(NC(=O)Nc3ccccc3)sc2c1	-4	-7	0	-2	-8	x
CC1=CC(C)(C)N(C(=O)c2ccccc2)c2ccccc21	-20	29	16	25	5	x
O=c1ccn(C2CCCO2)c(=O)[nH]1 (stereo not given)	-3	x	x	x	-2	x
Cc1cc(N2CCCCC2)nc(SCc2ccc(C#N)cc2)n1	10	47*	33	39	-14	28
SMILES	PfHsp90 yeast 2	tim10-1 inh	TIM10 inh	tim23-1 inh	B2AR ag	tim10-1 conf
OCC[C@@H]1C[C@H](O)[C@@H](O)[C@]2(Cc3ccccc3CO2)O1	18	-10	0	6	3	x
CC(C)(C)c1ccc(/C=N/NC(=S)NCc2ccccc2)cc1	-23	-4	3	-2	-2	x
Cc1ccccc1CN(CC(=O)Nc1cccc([N+](=O)[O-])c1)S(=O)(=O)c1ccc(Cl)cc1	8	45*	12	33	0	24
CC1=NN(C(N)=S)C(=O)C1N=Nc1ccc(Cl)cc1 (stereo not given)	-9	-6	-19	26	-6	x
Cc1ccc2c(C)c(C(=O)N3CCN(Cc4ccc5c(c4)OCO5)CC3)oc2c1C	8	47*	20	43	0	8
Cc1c(-c2ccccc2)c(-c2ccc(OCCN(C)C)cc2)n2ccccc12	-14	x	x	x	-4	x
CCCCOC(=O)n1c(SCC(=O)N(C)C)nc2ccccc21	-7	41*	-14	11	-32	7
COc1ccc(C2NC(=S)NC3=C2CCc2cc(OC)ccc23)cc1 (stereo not given)	-3	54*	34	48	-13	40*
CCC(C)(C)c1ccc(Oc2cccc(C(=O)O)c2)cc1	1	97*	-2	22	-28	21
O=C(c1ccco1)N1N=C(c2cccs2)CC1c1ccco1 (stereo not given)	1	41*	20	37	-8	10
CSc1nncc(/C(C)=N/O)n1	-4	-6	-12	10	-7	x
Cc1ccc(NCc2nnc(SCC(=O)c3ccccc3)o2)c(C)c1	x	42*	19	20	1	25
O=C(CSc1ccccn1)Nc1nonc1[N+](=O)[O-]	25	19	20	46	6	x
CC(C)(C)C1CCc2nc(NC(=O)Cc3cn4ccsc4n3)sc2C1 (stereo not given)	-10	57*	30	47	-1	34*
S=C(NCCc1cccc(Cl)c1)NC1CCCCC1	-21	40*	28	38	-4	25
CC1=NN(c2nc(-c3ccc(Cl)cc3)cs2)C(=O)C1	-17	63*	5	16	6	29*
CCOC(=O)c1ccc2nc(NC(=O)c3ccco3)sc2c1	10	41*	40	41	3	26
O=c1cc2c(c(-c3ccccc3)n1Cc1ccccc1)[C@@H](CCO)NC2	1	x	x	x	4	x
Oc1ccc(C23CCCC2C2(CCCC2)c2ccc(O)cc2O3)c(O)c1 (stereo not given)	-26	0	-2	29	11	x
O=C(c1cc(C2CC2)nn1-c1ccccc1)N1CCN(c2ccccn2)CC1	-23	42*	13	30	-10	4
CC(C)C(c1nnnn1C1CCCC1)N1CCCc2ccccc21 (stereo not given)	x	41*	25	39	7	37*
CCOc1cccc(C(=O)NC(=S)Nc2cccc(C)c2)c1	-10	26	5	34	-1	x
Cn1c(NCc2cc(Br)ccc2O)nc2ccccc21	x	38	7	7	-15	x
